# According to PubChem BioAssay (NCI):
# Several values for one entry are separate records, joined by “and”; a condition that tells them apart may be missing. Equal entries are not always repeated. This is part of a sample that, as a whole, favours compounds with a hit. Of some 83,000 tested, about 20% had one in any assay.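 Single-concentration screen, 48 h exposure, 96-well plates. Endpoint: percent growth. Below 10 = active.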 Activity calls are given as the source filed them.
# Tested on: MDA-MB-468 breast
# Test: NCI-60 one-dose screen, 48 h (100 = growth as untreated, 0 = no growth, -100 = all killed)
# Settings: 10 µM unless noted
row,Compound,growth
1,O=C=NC(c1ccccc1)(c1ccccc1)c1ccccc1,118% (inactive)
2,O=C(NCCCCCCNC(=O)c1c2c(nc3ccccc13)-c1cccnc1SC2)c1c2c(nc3ccccc13)-c1cccnc1SC2,90.4% (inactive)
3,CCN(CC)CCNC(=O)c1c(C)[nH]c(/C=C2\C(=O)Nc3cc(NC(=O)NC(=O)c4ccc(OC)cc4F)ccc32)c1C,75.2% (inactive)
4,Clc1ccc2c(c1)C(c1c[nH]c3ccccc13)(c1c[nH]c3ccccc13)CCO2,86.5% (inactive)
5,O=C(CSc1nnnn1-c1ccccc1)Nc1ccc(Oc2ccccc2)cc1,115% (inactive)
6,CCCCCCCCC/C(=N\NC(=O)c1ccncc1)c1ccc(O)c(O)c1O,18.5% (inactive)
7,Cc1cc(C)c(C(=O)OC(C)CNC2CCCCC2)c(C)c1 (stereo not given),103% (inactive)
8,Cc1ccnc2c1ccc1c(C)ccnc12,-17.8% (active)
9,CN(C)CCN1C(=O)c2c(c3c4ccccc4n4c3c3c2c2ccccc2n3C2CC(O)C(O)C4(C)O2)C1=O (stereo not given),12.8% (inactive)
10,CNC(=O)c1cc(Oc2ccc3nc(NC(=O)Nc4ccc(Cl)cc4)sc3c2)ccn1,55.1% (inactive)
11,CCC(C)CC(C)C(=O)c1c(O)ccn(OC)c1=O (stereo not given),69.4% (inactive)
12,C=C1C(=O)O[C@H]2[C@H]1CC/C(COC(=O)NCc1ccc(Cn3c(=O)sn(-c4ccc(OC)cc4)c3=O)cc1)=C\CC[C@@]1(C)O[C@@H]21,17.9% (inactive)
13,CCN(Cc1ccccc1)c1ccc(C=O)cc1,62.9% (inactive)
14,Cc1nnc(NS(=O)(=O)c2ccc(N=Nc3ccc(N)nc3N)cc2)s1,120% (inactive) and 132% (inactive)
15,c1ccc2cc(-c3n(Cc4ccc5ccccc5n4)c4ccccc4[n+]3Cc3ccc4ccccc4n3)ccc2c1,-36% (active)
16,COc1cc(/C=C/c2cc(/C=C/c3ccc(O)c(OC)c3)n(-c3ccccc3)c(=O)n2)ccc1O,63% (inactive)
17,COc1ccc(C2=C(Br)C(=O)c3nc(C)ccc3C2=O)cc1,87.1% (inactive)
18,Oc1ccc(N=Cc2ccccc2O)cc1,93.3% (inactive)
19,Fc1ccc(NC(=S)c2ccccc2)cc1,97.5% (inactive)
20,COc1cc2cc(Oc3ccc(NC(=O)Nc4ccc(C(F)(F)F)cc4)cc3)c(C)nc2cc1OC,40.1% (inactive)

row,Compound,growth
1,NCCSC(C[N+](=O)[O-])c1ccccc1Cl (stereo not given),10.2% (inactive)
2,O=C(CCc1nnc2sc(-c3ccccc3)nn12)c1nc2ccccc2[nH]1,87.3% (inactive)
3,O=C1/C(=C2/C=Nc3ccccc32)N(O)c2ccccc21,62.2% (inactive)
4,COc1ccc(-c2nn(-c3cccc(Cl)c3)cc2C=C(C#N)C#N)cc1,-2.82% (active)
5,CCCNC(=O)Nc1ccc2cc3ccc(NC(=O)NCCC)cc3nc2c1,-52.4% (active)
6,CC(=O)c1nc2ccccc2n1CCN1CCN(C)CC1,-20.2% (active)
7,COc1cc(-c2nc3sccn3c2-c2ccnc(NCCNS(=O)(=O)c3ccc(F)cc3)n2)ccc1F,4.24% (active)
8,CCN(CC)c1cc(/C=C/c2ccc(OC)c(OC)c2)nc2cc(F)c(F)cc12,-32.6% (active)
9,COc1ccc(C(=O)n2nc(/C=C/c3ccc(O)c(OC)c3)cc2/C=C/c2ccc(O)c(OC)c2)cc1,-8.43% (active)
10,Fc1ccc(-c2nn3c(-c4cc(C(F)(F)F)cc(C(F)(F)F)c4)nnc3s2)cc1,25.5% (inactive)
11,CCNCCNc1cc(-c2ccc(C(F)(F)F)cc2)c(C#N)c2nc3cc(Cl)c(Cl)cc3n12,-82% (active)
12,CCC(C)(C)C(=O)O[C@H]1C[C@@H](C)C=C2C=C[C@H](C)[C@H](CC[C@@H]3CC(SCCN)CC(=O)O3)[C@H]21 (stereo not given in full),90.3% (inactive)
13,O=C(NCCNC(=O)c1ccc(F)cc1)Nc1ccc(-n2cc(-c3ccncc3)c(-c3ccc(Cl)c(O)c3)n2)cc1,-35.9% (active)
14,CN(C)CCN1C(=O)c2cccc3c(N)ccc(c23)C1=O,38.7% (inactive)
15,COc1ccc(-c2nc(S(=O)(=O)c3ccccc3)c(S(=O)CC(=O)N3CCC(C)CC3)o2)cc1 (stereo not given),-15% (active)
16,C=CCSC(CC)(CC)C(=O)NC,99.3% (inactive)
17,C=CCNc1nnc(C)s1,104% (inactive)
18,C[C@@H](Oc1cc(C(=O)Nc2ccc(C(=O)N3CCN(C)CC3)cc2)nnc1N)c1c(Cl)ccc(F)c1Cl,62.3% (inactive)
19,CCCCCCNC(=O)c1cc(NCc2cc(O)ccc2O)ccc1O,65.6% (inactive)
20,C/C=C(/C)C(=O)OC1C=C(CO)C(=O)C(OC(=O)/C(C)=C\C)C1C(C)C (stereo not given),-50.9% (active)
